# MITF act = activators of MITF-driven TRPM1 promoter reporter, primary screen, cell-based, SK-MEL-5, luciferase, single point. activation, % at 12.5 µM. actives 0.75% (n = 300,000). SK-MEL-5 TRPM1-promoter luciferase, 24 h; % of positive control, neutral wells = 0;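 active means mean activation of at least 80% with every replicate also reaching 80%; inconclusive means mean reaches 80% but some replicate falls short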;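 further: 0% = neutral control wells and 100% = parthenolide positive control wells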
# MITF TRPM1 inh = inhibitors of MITF-dependent TRPM1 promoter reporter, primary screen, cell-based, SK-MEL-5, single point, luciferase; AID 488899, 2010; inhibition, % at 12.5 µM; actives 0.83% (n = 330,000); SK-MEL-5 TRPM1 promoter luciferase, 24 h;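 active means mean inhibition across replicates of 60% or more, whatever share of single replicates reaches that level; inconclusive means some that reach 60%, reason not given; inactive means mean inhibition across replicates below 60%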
# EBV LMP1 NFkB = EBV LMP1-driven NF-kappaB luciferase reporter inhibitors, primary screen, cell-based, luminescence, single point | actives 0.69% (n = 350,000) | inhibition, % at 12.5 µM | AID 504558, 2011 | LMP1-induced NF-kappaB luciferase reporter cells; in the data active means inhibition above about 41%; inconclusive means no clear call, values can overlap the other calls;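 further: 0% = neutral control wells and 100% = reference inhibitor control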
# Wnt act = Wnt/beta-catenin pathway activators, primary screen, cell-based, plate reader, single point; actives 1.2% (n = 300,000); Wnt/beta-catenin reporter cell assay, activator; activation, % at 9.35 µM; in the data active means activation above about 30%, passing the limit was not always enough; inconclusive means no clear call, values can overlap the other calls;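 further: 0% = neutral control wells and 100% = positive control wells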
# C2C12 statin = suppressors of statin myotoxicity in C2C12 myotubes, primary screen, cell-based, single point, plate reader; actives 0.78% (n = 330,000); rescue of ATP level, % at 7.49 µM; C2C12 myotubes + simvastatin, ATP luminescence, 48 h; scaled: DMSO 0, geranylgeraniol control 100; AID 602340, 2012;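 active means mean ATP rescue above about 67%, or every replicate alone reaching that limit, limit read from the data, passing the limit was not always enough; inconclusive means no clear call, values can overlap the other calls; inactive means mean under the limit and some replicate under it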;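 further: myotubes were challenged with 10 µM simvastatin during compound exposure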
# esBAF inh = Bmi1 luciferase reporter increase in mESCs, primary screen, esBAF inhibitor project, mouse ES cells, Bmi1 luciferase knock-in, single point; reporter increase, % at 12.5 µM; 24 h; 100% = twice the neutral-well signal; actives 2% (n = 350,000); in the data active means activation above about 40%; inconclusive means no clear call, values can overlap the other calls;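 further: 0% = median of the plate's neutral control wells and 100% = double that signal; a rise in the Bmi1 reporter signal indicates esBAF inhibition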
# * marks the source's active call; other numbers are inactive results; u = inconclusive; x = no result shown. An excerpt weighted towards active compounds, which were near 4% of everything screened.
SMILES,MITF act,MITF TRPM1 inh,EBV LMP1 NFkB,Wnt act,C2C12 statin,esBAF inh
O=C(N/N=C/c1ccccc1Cl)c1n[nH]c2c1CCCC2,-63.6,67.1*,18.7,-7.5,x,x
COc1cccc(NC(=O)c2cccc(Cl)c2)c1,103.7*,-91.8,-25.8,40.9*,-13.6,70.8*
COc1ccccc1OCc1cc(-c2ccccc2)no1,95.4*,-93.7,-59.8,x,x,x
CN(C(=O)CN1CCN(c2cnn(-c3ccccc3)c(=O)c2Cl)CC1)C1CCS(=O)(=O)C1 (stereo not drawn),0.8,0.1,5.7,43.9*,3.8,6.0
CCn1c(O)c(/C=C2\C=Nc3ccccc32)sc1=O,58.3,-57.1,-60.8,39.0*,x,76.6*
Oc1ccc(N=Nc2ccccc2)cc1,91.0*,-121.1,8.8,34.4*,14.8,6.1
CCC(NC(=O)Nn1cnnc1)(C(F)(F)F)C(F)(F)F,x,2.2,66.5*,-3.3,10.7,9.9
Cc1c(=O)n(OCc2ccccc2)c2ccccc2[n+]1[O-],-20.0,21.0,-25.2,x,1.8,-2.9
Cc1ccc(NC(=S)N2CCC(N(C)CC3CCCO3)CC2)cc1C (stereo not drawn),4.4,-4.7,5.6,-1.7,-7.7,-2.1
O=C(Nc1nc(-c2ccc3c(c2)OCO3)cs1)C1CC1,92.6*,-92.3,-55.3,-1.2,x,7.4
Brc1ccccc1-n1nnc(-c2cnc3ccccc3c2)n1,44.3,-42.9,-44.3,42.7*,-13.7,u
COc1ccc(OCc2cc(C(=O)N3C[C@H]4CC[C@H]3C4)no2)c(Cl)c1,83.6*,-79.1,-20.6,14.5,-2.7,61.3*
COc1ccc2sc(NC(C)=O)nc2c1,54.5,-58.0,-4.7,48.0*,-0.5,27.0
Cc1ccsc1C(=O)OCC(=O)Nc1sccc1C(N)=O,x,-88.4,-42.3,x,-12.7,88.3*
COC(=O)c1sc(-c2ccc(C(C)(C)C)cc2)cc1NC(=O)c1ccccc1C(=O)O,x,-41.3,-20.6,45.6*,x,x
CCCC(=O)n1nc(-c2ccc(C)cc2)nc1NCc1ccco1,51.1,-53.8,1.3,47.0*,x,x
C=CCn1c(CSc2ccccc2[N+](=O)[O-])n[nH]c1=S,-15.1,18.7,-4.0,-0.5,x,x
CCOc1ccc(C(=O)Nc2cccc(-c3ccc(N4CCOCC4)nn3)c2)cc1OCC,106.3*,-104.2,-15.2,22.4,-25.8,64.0*
Clc1ccccc1OCCn1nnc2ccccc21,81.1*,-78.7,-25.3,18.8,22.9,63.0*
Cc1cc(C)cc(-n2c3ccc(NC(=O)Cc4cccc5ccccc45)cc3c(=O)n2C)c1,x,x,x,-0.8,-235.8,-13.5
O=C(C[C@H]1C=C[C@@H](NC(=O)Cc2ccccn2)[C@H](CO)O1)NCCc1ccncc1,x,x,x,x,-26.2,2.9
Clc1ccccc1-c1ncc2ccccn12,2.8,-2.2,-9.7,35.9*,x,x
COC(=O)c1cn(CC(=O)N2CCCCCC2)c2ccccc12,-7.0,8.0,-9.7,x,-4.0,-2.7
O=C(Nc1cccc(Br)c1)c1ccc2nc(N3C(=O)CCC3=O)sc2c1,x,-13.3,-13.9,-6.4,13.7,14.7
CC(C)c1ccc(/C=N/NC(=O)C2CCCC2)cc1,140.1*,-127.3,-45.5,27.1,x,x
SMILES,MITF act,MITF TRPM1 inh,EBV LMP1 NFkB,Wnt act,C2C12 statin,esBAF inh
Cc1ccc(C(C)C)c(OCCn2ccnc2C)c1,-8.6,7.6,7.7,-1.6,-13.7,-0.7
Cc1ccccc1-c1nc(-c2cccnc2)no1,x,-37.8,-47.4,47.7*,9.7,9.3
COc1ccc(N=Nc2cc(OC)c(N)cc2OC)cc1,-4.4,3.5,3.9,2.5,1.6,51.1*
CO[C@@H]1CN(C)C(=O)c2cc(NC(=O)Nc3ccccc3)ccc2OC[C@@H](C)N(C(=O)CC2CC2)C[C@@H]1C,x,x,x,x,-5.0,-9.5
O=C(CC12CC3CC(CC(C3)C1)C2)N1CCCOC1,x,2.3,-4.7,x,x,-11.2
Cc1ccc(/C=N/NC(=O)c2cccc3ccccc23)o1,11.0,-11.7,-4.7,0.1,-9.3,0.3
COC(=O)CSc1nc2cc3c(cc2cc1C#N)OCO3,79.2,-86.5,-46.7,x,x,x
Cc1ccc(Sc2ncccc2O)cc1,19.7,-17.9,-3.5,68.8*,x,x
Cc1noc(C)c1C(=O)OCC(=O)c1cc(C)n(Cc2ccccc2Cl)c1C,54.9,-51.7,-24.4,40.6*,-14.9,28.3
Cc1ccc(C(=O)Nc2ccc3cn[nH]c3c2)cc1S(=O)(=O)N1CCCCC1,12.0,-11.7,-46.2,17.9,u,75.3*
O=C(CCN1C(=O)c2ccccc2C1=O)Nc1ccc2c(c1)OCCO2,6.5,-5.9,-2.3,x,5.7,0.9
C[C@@]12CCC=C[C@H]1[C@H](c1ccc3ccccc3c1Br)N(Cc1ccccc1)C2=O,-17.3,18.9,6.6,-3.7,77.7*,-0.7
COc1cccc(/C=C2/Sc3ccc(C(=O)NCCN4CCCC4)cc3NC2=O)c1,-84.7,85.0*,-11.7,-0.7,6.9,-6.4
Cc1oc(-c2ccc(Cl)cc2)nc1CS(=O)CC(=O)NC1CCCCC1 (stereo not drawn),-2.6,3.2,0.0,2.1,21.6,3.7
O=C(Nc1ccc(-c2cn3c(n2)SCC3)cc1)c1ccc2ccccc2n1,-12.5,12.6,10.4,-1.9,x,x
CC(C)(C)c1ccc(OCCN2CCCC2)cc1,12.0,-9.8,0.1,x,2.7,-2.9
O=C(O)c1ccc(-c2noc(-c3ccccc3F)n2)cc1,4.6,-5.0,-13.6,15.8,-34.3,-14.6
COc1cc(C2SCCS2)cc(Br)c1Oc1ncccc1[N+](=O)[O-],x,1.3,-1.5,2.0,x,x
CSc1cccc(NC(=O)c2sc3nc4n(c(=O)c3c2C)CCC4)c1,u,-80.5,-10.2,17.9,-20.2,53.7*
CCCC(=O)NC1CCc2cc(OC)c(OC)c(OC)c2-c2ccc(OC)c(=O)cc21 (stereo not drawn),x,49.0,-2.8,-9.0,x,x
CCCn1cnc2c(SCCc3ccccc3)nc(N)nc21,44.0,-44.0,-15.0,1.1,-1.9,61.3*
COc1ccc(N=Nc2ccc(N)nc2N)cc1,67.2,-65.6,-46.6,40.7*,2.4,16.5
Cc1ccc(N2CS(=O)(=O)/C(=C/N(C)C)C2=O)cc1,68.2,-60.2,-17.4,48.8*,1.3,14.7
OCCN=c1cc(-c2ccccc2)oc2ccc(Cl)cc12,65.1,-58.5,-28.2,18.5,x,46.5*
COc1cccc(Nc2nnc(SCc3cc([N+](=O)[O-])cc4c3OCOC4)s2)c1,13.7,-15.0,3.8,x,x,x
C[C@@H]1CN([C@@H](C)CO)C(=O)c2cc(NC(=O)Nc3ccc(F)cc3)ccc2O[C@@H]1CN(C)Cc1ccc(C(F)(F)F)cc1,x,x,x,x,-58.7,-3.3
CCOC(=S)NC(=O)c1sc2ccccc2c1Cl,2.2,-5.8,-4.6,x,37.3,-1.2
COc1ccc(-c2nc3nc(C)cc(C)n3n2)cc1,43.5,-42.2,-21.9,32.8*,-0.8,23.7

# High-throughput results deposited in PubChem by Broad Institute.
